Measurements published in article PMC3218832.

How the values were obtained:
Assay in all cases: protein binding microarray; high values mean tight binding
Conditions in all cases: dsDNA, one strand shown
RELARELA (p65 homodimer) = RELARELA (p65 homodimer) (Homo sapiens, UniProt Q04206 1-307)
p50p50 homodimer = p50p50 homodimer (Homo sapiens, UniProt P19838 7-356)
p52p52 homodimer = target: T1, p52p52 homodimer (Homo sapiens, UniProt Q00653 4-332)
T1 sequence: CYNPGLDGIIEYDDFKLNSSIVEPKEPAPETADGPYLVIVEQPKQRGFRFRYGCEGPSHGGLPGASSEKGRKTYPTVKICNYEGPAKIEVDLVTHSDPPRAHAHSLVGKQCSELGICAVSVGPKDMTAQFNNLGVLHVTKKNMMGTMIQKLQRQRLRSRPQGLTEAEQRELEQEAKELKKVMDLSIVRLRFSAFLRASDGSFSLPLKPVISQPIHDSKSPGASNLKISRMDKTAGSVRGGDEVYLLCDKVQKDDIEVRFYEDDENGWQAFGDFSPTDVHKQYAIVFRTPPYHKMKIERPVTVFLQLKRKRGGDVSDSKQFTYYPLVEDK

[1] = target: RELA (p65) subunit of heterodimer;p50 subunit (Homo sapiens;Homo sapiens, UniProt Q04206;P19838 1-307;7-356)
Chain of RELA (p65) subunit of heterodimer;p50 subunit (Q04206 1-307, chain 1 of 2): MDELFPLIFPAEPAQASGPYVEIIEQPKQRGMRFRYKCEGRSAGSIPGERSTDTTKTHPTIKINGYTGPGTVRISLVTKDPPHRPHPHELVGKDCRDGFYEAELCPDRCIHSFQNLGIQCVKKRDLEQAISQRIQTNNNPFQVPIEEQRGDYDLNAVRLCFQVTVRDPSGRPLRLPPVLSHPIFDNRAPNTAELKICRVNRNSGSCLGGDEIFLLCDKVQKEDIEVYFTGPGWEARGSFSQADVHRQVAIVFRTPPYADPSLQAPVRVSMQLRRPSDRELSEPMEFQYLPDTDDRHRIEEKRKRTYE
Chain of RELA (p65) subunit of heterodimer;p50 subunit (P19838 7-356, chain 2 of 2): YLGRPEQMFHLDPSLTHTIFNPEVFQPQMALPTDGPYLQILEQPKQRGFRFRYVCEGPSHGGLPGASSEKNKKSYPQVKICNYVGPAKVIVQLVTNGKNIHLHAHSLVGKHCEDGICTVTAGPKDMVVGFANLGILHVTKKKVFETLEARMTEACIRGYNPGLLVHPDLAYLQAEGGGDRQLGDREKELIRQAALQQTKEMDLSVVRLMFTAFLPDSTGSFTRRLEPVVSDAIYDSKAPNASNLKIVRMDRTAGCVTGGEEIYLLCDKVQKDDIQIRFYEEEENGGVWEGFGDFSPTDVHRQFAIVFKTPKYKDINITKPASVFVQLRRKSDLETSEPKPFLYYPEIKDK

[2] = target: RELA (p65) subunit of heterodimer;p52 subunit (Homo sapiens;Homo sapiens, UniProt Q04206;Q00653 1-307;4-332)
RELB subunit;p50 subunit = RELB subunit;p50 subunit (Homo sapiens;Homo sapiens, UniProt Q01201;P19838 120-401;7-356)
RELB subunit;p52 subunit = target: T2, RELB subunit;p52 subunit (Homo sapiens;Homo sapiens, UniProt Q01201;Q00653 120-401;4-332)
T2 sequence 1: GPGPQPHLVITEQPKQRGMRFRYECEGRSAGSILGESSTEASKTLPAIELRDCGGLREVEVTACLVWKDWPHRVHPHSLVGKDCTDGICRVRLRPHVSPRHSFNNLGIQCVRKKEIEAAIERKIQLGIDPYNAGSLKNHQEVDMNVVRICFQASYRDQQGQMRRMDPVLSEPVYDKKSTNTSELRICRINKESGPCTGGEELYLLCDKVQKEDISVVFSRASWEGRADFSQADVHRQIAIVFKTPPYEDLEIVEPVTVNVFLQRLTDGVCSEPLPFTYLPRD
T2 sequence 2: T1 sequence

[3] = target: C-Rel subunit;p50 subunit (Homo sapiens;Homo sapiens, UniProt Q04864;P19838 1-285;7-356)
[4] = target: T3, C-Rel subunit;p52 subunit (Homo sapiens;Homo sapiens, UniProt Q04864;Q00653 1-285;4-332)
T3 sequence 1: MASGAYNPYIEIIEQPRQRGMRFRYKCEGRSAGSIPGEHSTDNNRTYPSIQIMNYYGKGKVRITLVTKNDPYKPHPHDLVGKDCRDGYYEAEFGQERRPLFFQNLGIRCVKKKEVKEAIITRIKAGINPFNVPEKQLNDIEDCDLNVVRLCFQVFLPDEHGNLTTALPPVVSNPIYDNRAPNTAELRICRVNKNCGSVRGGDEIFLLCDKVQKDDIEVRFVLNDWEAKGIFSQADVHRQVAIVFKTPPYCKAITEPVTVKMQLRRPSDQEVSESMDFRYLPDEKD
T3 sequence 2: T1 sequence

Chain of p50p50 homodimer (P19838 7-356): as the sequence (P19838 7-356, chain 2 of 2) above
Chain of RELARELA (p65 homodimer) (Q04206 1-307): as the sequence (Q04206 1-307, chain 1 of 2) above

| Sequence | binding signal (RELARELA (p65 homodimer)) [z-score] | binding signal (p50p50 homodimer) [z-score] | binding signal (p52p52 homodimer) [z-score] | binding signal [1] [z-score] | binding signal [2] [z-score] | binding signal (RELB subunit;p50 subunit) [z-score] | binding signal (RELB subunit;p52 subunit) [z-score] | binding signal [3] [z-score] | binding signal [4] [z-score] |
| --- | --- | --- | --- | --- | --- | --- | --- | --- | --- |
| GAGTACACCCT | -0.136 | -0.892 | -0.573 | -0.83 | -0.569 | -0.614 | -0.527 | -0.745 | -0.376 |
| GGGGAGGTCCT | 0.546 | 0.328 | 1.26 | 0.275 | 0.847 | 0.375 | 0.376 | 0.314 | 0.559 |
| AAGTTATCCCC | 0.516 | 1.08 | 0.864 | 0.995 | 0.69 | 1.26 | 1.11 | 1.16 | 0.506 |
| AGAGGTTCCCC | 0.439 | 1.06 | 1.33 | 1.54 | 1.33 | 1.41 | 1.64 | 1.37 | 1.14 |
| CAAGTATTCCT | -0.0829 | -1.19 | -0.607 | -0.839 | -0.737 | -0.975 | -0.645 | -0.507 | -0.822 |
| AAAATAACCCC | 0.617 | 1.07 | 1.26 | 1.03 | 1.24 | 0.895 | 1.14 | 0.682 | 1.16 |
| AAGTGCCTCCC | -0.0547 | -1.21 | -0.495 | -0.501 | -0.793 | -0.787 | -0.731 | -1.1 | -0.788 |
| GGAGAGCTCCT | -0.469 | -1.71 | -0.711 | -1.01 | -1.01 | -1.17 | -1.06 | -1.65 | -1.07 |
| AGAGTAGCCCT | -0.721 | -1.16 | -0.729 | -0.963 | -0.869 | -0.78 | -0.814 | -1.22 | -0.688 |
| GGGGTCGCCCC | 0.508 | 0.472 | 2.74 | 1.36 | 2.18 | 1.44 | 1.61 | 0.866 | 1.5 |
| AAAAGTCTCCC | 0.0565 | 0.0889 | -0.045 | 0.215 | 0.0155 | 0.205 | 0.142 | 0.0274 | -0.177 |
